From PubChem BioAssay (NCATS) come the findings set out here.

Inconclusive results are not listed. Where a call stands in place of a potency, no number is given. Unmarked numbers belong to inactive results. Calls of active or inactive are those of the source. Unless noted, calls follow the shape of the full dose curve.

Chain of Cytochrome P450 1A2 (Homo sapiens) (P05177 whole entry, looked up): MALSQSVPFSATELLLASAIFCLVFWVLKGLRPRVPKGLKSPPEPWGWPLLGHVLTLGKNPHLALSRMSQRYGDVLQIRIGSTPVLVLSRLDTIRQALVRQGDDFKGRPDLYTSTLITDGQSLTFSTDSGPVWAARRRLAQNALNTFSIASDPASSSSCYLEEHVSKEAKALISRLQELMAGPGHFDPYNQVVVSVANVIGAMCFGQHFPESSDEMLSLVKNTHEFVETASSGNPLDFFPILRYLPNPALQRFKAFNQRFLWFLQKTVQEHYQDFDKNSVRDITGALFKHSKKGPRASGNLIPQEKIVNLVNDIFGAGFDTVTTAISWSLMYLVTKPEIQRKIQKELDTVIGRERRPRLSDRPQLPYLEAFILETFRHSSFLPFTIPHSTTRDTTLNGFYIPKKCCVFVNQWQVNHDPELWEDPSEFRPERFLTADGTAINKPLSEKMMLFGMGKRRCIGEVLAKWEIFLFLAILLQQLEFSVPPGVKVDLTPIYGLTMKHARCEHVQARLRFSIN

System in one assay: not listed separately
Description: AP1 Signaling Pathway (AID 357; active = well fitted curve in either direction with a large enough effect, not every such curve was filed as active;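 also: ME-180 reporter cells stimulated with EGF at its EC50 level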). Conditions: ME-180 (cervical carcinoma) AP-1-bla reporter, EGF-induced, beta-lactamase ratio, 5 h; at 7.69 µM (top of the series) unless noted. An outline of the steps: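 AP-1-bla ME-180 cells, Opti-MEM + 0.5% dialyzed FBS, plated overnight 37 °C. Cpd titration + EC50 EGF, 5 h 37 °C. CCF4 2.5 h RT; ex 405, em 460/530 ratio → %activity, AC50.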
Regarding `COc1ccccc1CN1CCCC2(CCNCC2)C1`, the activity change, negative = inhibition was -7.6%.

Consider `COC(=O)N1CCC[C@@]2(CCN(c3ccccn3)C2)C1`, for which the activity change, negative = inhibition is -6.02%.

In the case of `Cn1cccc1C(=O)N1CCC2(CCN(C(=O)Nc3cccc(F)c3)CC2)CC1`, the activity change, negative = inhibition is -12.6%.

With `O=C(c1csnn1)N1CCC2(CC1)CN(Cc1cc(C(F)(F)F)cc(C(F)(F)F)c1)C2`, the activity change, negative = inhibition was 15.8%. Turning to `O=C(Nc1ccccc1)N1CCC2(CC1)CCN(C(=O)c1csnn1)CC2`, the activity change, negative = inhibition is -1.74%.

As for `CN1CCC2(CC1)CCN(C(=O)c1cc(C(F)(F)F)cc(C(F)(F)F)c1)CC2`, the activity change, negative = inhibition is -8.71%. Still for that read-out and setting: with `CC(=O)N1CCC2(CCN(Cc3nccs3)CC2)CC1` the figure was 3.58%; with `COc1ccccc1CN1CCC2(CC1)CCN(C(C)=O)CC2`, -6.68%.

Turning to `CS(=O)(=O)N1CCC2(CCN(C(=O)Nc3cccc(C#N)c3)CC2)CC1`, the activity change, negative = inhibition was 2.04%. On the same count and under the same terms, for `COc1ccc(NC(=O)N2CCC3(CC2)CCN(C(=O)c2cnccn2)CC3)cc1` the value was -11.1%; for `O=C(c1ccco1)N1CCC2(CC1)CCN(c1ccccc1)CC2`, 2.89%. Still for that read-out and setting: for `COc1ccc(NC(=O)N2CC[C@@]3(CCCNC3)C2)cc1` the value was -15.6%. Same read-out and setting: for `Cc1noc(C)c1C(=O)N1CCC[C@@]2(CCN(c3ncccn3)C2)C1` the value was 2.18%. `COC(=O)N1CCC2(CC1)CN(C(=O)Nc1ccccc1)C2`: the activity change, negative = inhibition is -8.08%. Same read-out and setting: with `COCC(=O)N1CCC2(CC1)CCN(C(=O)Nc1cccc(F)c1)CC2` the figure was 5.9%; with `O=C(Nc1ccccc1)N1CCC2(CC1)CCN(C(=O)c1cnccn1)CC2`, -8.59%; with `COC(=O)N1CCC2(CCN(Cc3nccs3)CC2)CC1`, -10.7%. Still for that read-out and setting: for `COc1ccc(NC(=O)N2CC3(CCN(C(=O)c4ccco4)CC3)C2)cc1` the value was -4.09%; for `COc1ccc(NC(=O)N2CC3(CCN(C(=O)c4c(C)noc4C)CC3)C2)cc1`, 4.05%; for `CC(C)NC(=O)N1CC[C@@]2(CCCN(C(=O)c3cccn3C)C2)C1`, 12.3%. On to `FC(F)(F)c1cc(CN2CC3(CCNCC3)C2)cc(C(F)(F)F)c1`, for which the activity change, negative = inhibition is -6.77%.

On to `O=C(Nc1cccc(F)c1)N1CC2(CCN(S(=O)(=O)c3ccccc3)CC2)C1`, for which the activity change, negative = inhibition was -8.31%.

Turning to `COCC(=O)N1CCC[C@@]2(CCN(c3ncccn3)C2)C1`, the activity change, negative = inhibition is -8.65%.

For the next assay, the target named is Cytochrome P450 1A2 (Homo sapiens) (UniProt P05177). Description: p450-cyp1a2 (AID 410). Also: potency is read from the fitted curve at half-maximal effect. Conditions: recombinant CYP1A2, luciferin-ME demethylation, luminescence; series mostly up to 57 µM. An outline of the steps:
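Inhibition was calculated relative to 57 uM furafylline (full inhibition). The reaction used human CYP1A2 at 20nM with Luciferin-ME at its Km, 100uM, driven by an NADPH-regenerating system for 60 min at room temperature.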
Take `Cc1noc(C)c1C(=O)N1CCC[C@@]2(CCN(C(=O)NC(C)C)C2)C1`: the Potency result was “inactive”. Take `COCC(=O)N1CCC2(CC1)CN(C(=O)Nc1cccc(C#N)c1)C2`: the Potency entry is “inactive”. For `Cc1noc(C)c1C(=O)N1CCC2(CCN(C(=O)NC(C)C)CC2)CC1`, the Potency is 5.01 µM (active). Turning to `O=C(Nc1ccccc1)N1CC[C@@]2(CCCN(C(=O)c3ccco3)C2)C1`, the Potency was 10 µM (active). Still for that read-out and setting: with `CC(=O)N1CCC2(CCCN(c3ccccn3)C2)CC1` the entry was “inactive”. With `CC(=O)N1CCC2(CCN(Cc3ccncc3)CC2)CC1`, the Potency entry was “inactive”. Consider `O=C(Nc1cccc(F)c1)N1CCC2(CCNCC2)CC1`, for which the Potency result was “inactive”. Regarding `COCC(=O)N1CCC2(CC1)CN(C(=O)Nc1cccc(F)c1)C2`, the Potency result is “inactive”. Still for that read-out and setting: for `COCC(=O)N1CCC2(CC1)CN(Cc1cc(C(F)(F)F)cc(C(F)(F)F)c1)C2` the value was 25.1 µM (active). Take `COCC(=O)N1CCC2(CCCN(C(=O)Nc3cccc(F)c3)C2)CC1`: the Potency entry was “inactive”. The same measure, in the same setting: for `COCC(=O)N1CCC2(CC1)CN(C(=O)Nc1ccc(OC)cc1)C2` the value was “inactive”; for `Cn1cccc1C(=O)N1CCC2(CC1)CN(C(=O)Nc1ccccc1)C2`, “inactive”; for `COC(=O)N1CCC[C@@]2(CCN(C(=O)Nc3ccccc3)C2)C1`, 12.6 µM (active). Consider `O=C(c1ccncc1)N1CCC2(CC1)CN(c1ncccn1)C2`, for which the Potency was 6.31 µM (active). For the compound `CC(C)NC(=O)N1CCC2(CC1)CCN(C(=O)c1ccco1)CC2`, the Potency result is “inactive”.

With `O=C(Nc1ccccc1)N1CC2(CCN(C(=O)c3ccco3)CC2)C1`, the Potency result is “inactive”. As to `COc1ccccc1CN1CCCC2(CCNCC2)C1`, the Potency result is “inactive”. With `COC(=O)N1CCC[C@@]2(CCN(c3ccccn3)C2)C1`, the Potency is 15.8 µM (active).

For `Cn1cccc1C(=O)N1CCC2(CCN(C(=O)Nc3cccc(F)c3)CC2)CC1`, the Potency result is “inactive”. Same read-out and setting: for `O=C(c1csnn1)N1CCC2(CC1)CN(Cc1cc(C(F)(F)F)cc(C(F)(F)F)c1)C2` the value was “inactive”; for `O=C(Nc1ccccc1)N1CCC2(CC1)CCN(C(=O)c1csnn1)CC2`, “inactive”; for `CN1CCC2(CC1)CCN(C(=O)c1cc(C(F)(F)F)cc(C(F)(F)F)c1)CC2`, “inactive”. On the same count and under the same terms, with `CC(=O)N1CCC2(CCN(Cc3nccs3)CC2)CC1` the entry was “inactive”. Turning to `COc1ccccc1CN1CCC2(CC1)CCN(C(C)=O)CC2`, the Potency result was “inactive”.

For the compound `CS(=O)(=O)N1CCC2(CCN(C(=O)Nc3cccc(C#N)c3)CC2)CC1`, the Potency entry was “inactive”. The same measure, in the same setting: with `COc1ccc(NC(=O)N2CCC3(CC2)CCN(C(=O)c2cnccn2)CC3)cc1` the figure was 10 µM (active). Same read-out and setting: with `O=C(c1ccco1)N1CCC2(CC1)CCN(c1ccccc1)CC2` the entry was “inactive”. Regarding `COc1ccc(NC(=O)N2CC[C@@]3(CCCNC3)C2)cc1`, the Potency entry was “inactive”. Still for that read-out and setting: for `Cc1noc(C)c1C(=O)N1CCC[C@@]2(CCN(c3ncccn3)C2)C1` the value was “inactive”; for `COC(=O)N1CCC2(CC1)CN(C(=O)Nc1ccccc1)C2`, “inactive”; for `COCC(=O)N1CCC2(CC1)CCN(C(=O)Nc1cccc(F)c1)CC2`, “inactive”.

On to `O=C(Nc1ccccc1)N1CCC2(CC1)CCN(C(=O)c1cnccn1)CC2`, for which the Potency entry is “inactive”. The same measure, in the same setting: with `COC(=O)N1CCC2(CCN(Cc3nccs3)CC2)CC1` the entry was “inactive”; with `COc1ccc(NC(=O)N2CC3(CCN(C(=O)c4ccco4)CC3)C2)cc1`, “inactive”; with `COc1ccc(NC(=O)N2CC3(CCN(C(=O)c4c(C)noc4C)CC3)C2)cc1`, “inactive”. Consider `CC(C)NC(=O)N1CC[C@@]2(CCCN(C(=O)c3cccn3C)C2)C1`, for which the Potency entry is “inactive”. Same read-out and setting: with `FC(F)(F)c1cc(CN2CC3(CCNCC3)C2)cc(C(F)(F)F)c1` the entry was “inactive”; with `O=C(Nc1cccc(F)c1)N1CC2(CCN(S(=O)(=O)c3ccccc3)CC2)C1`, “inactive”; with `COCC(=O)N1CCC[C@@]2(CCN(c3ncccn3)C2)C1`, “inactive”.
